94 sequences from the supplement of paper PMC3334620 can be followed below.

Whole data set: some 33,000 sequences, median “E-score (-0.5 to 0.5)” near -0.041, cut for the highest 2% near 0.37. The full list was thinned out, with the highest values kept by preference.

The target of this assay is T1, Ecm22 (UniProt Q05958).
T1 sequence: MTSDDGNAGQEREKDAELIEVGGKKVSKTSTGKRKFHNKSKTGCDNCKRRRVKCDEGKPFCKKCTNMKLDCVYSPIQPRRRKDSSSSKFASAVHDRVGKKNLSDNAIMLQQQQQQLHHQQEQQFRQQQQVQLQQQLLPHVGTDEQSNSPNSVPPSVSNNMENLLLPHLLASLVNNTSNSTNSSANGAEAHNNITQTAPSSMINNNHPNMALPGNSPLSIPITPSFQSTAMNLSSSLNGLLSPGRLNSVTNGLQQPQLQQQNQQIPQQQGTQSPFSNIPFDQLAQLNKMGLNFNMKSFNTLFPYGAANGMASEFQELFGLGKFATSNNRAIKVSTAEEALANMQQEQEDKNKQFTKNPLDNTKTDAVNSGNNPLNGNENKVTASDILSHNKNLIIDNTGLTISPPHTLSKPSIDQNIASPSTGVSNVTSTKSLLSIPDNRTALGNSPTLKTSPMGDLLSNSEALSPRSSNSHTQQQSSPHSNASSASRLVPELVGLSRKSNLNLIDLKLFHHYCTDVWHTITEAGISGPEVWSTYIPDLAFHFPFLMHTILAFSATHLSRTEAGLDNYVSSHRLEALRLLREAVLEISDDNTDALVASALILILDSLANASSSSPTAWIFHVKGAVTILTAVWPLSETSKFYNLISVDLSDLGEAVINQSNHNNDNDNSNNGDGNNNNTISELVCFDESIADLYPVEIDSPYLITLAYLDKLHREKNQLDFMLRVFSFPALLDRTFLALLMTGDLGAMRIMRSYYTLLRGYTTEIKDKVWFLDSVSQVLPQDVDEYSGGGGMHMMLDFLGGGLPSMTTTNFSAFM
Put plainly: PBM E-score (8-mer binding enrichment) (E-score (-0.5 to 0.5)); higher = stronger / more preferred TF binding. Conditions: protein concentration: 200 nM; construct: GST-full length. Summed up:
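For each ungapped eight-base word taken together with its reverse complement, the Universal PBM Analysis Suite assigned an E-score. Binding data came from GST-tagged yeast transcription factors, applied at about 100-200 nM, on universal all-10-mer Agilent arrays made double-stranded by primer extension. Fluorescent anti-GST marked bound protein, and scans were normalised with masliner.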
As for CGTCGTAG, the “PBM E-score” value was 0.406.
Under AACATCCG stands 0.158; under CGCGCAAA, 0.188.
Under ACGTCGTC stands 0.175; under AAAGACGC, -0.118; under CCCTTCCC, -0.234.
Next, AACGACCA: 0.424.
For the sequence TCATACGA, the “PBM E-score” value was found to be 0.463.
Under ACGAGGCC stands 0.376.
Under ACTCCGTG stands -0.233; under AACGAGTT, 0.41.
With AAGGACGT, the “PBM E-score” value came out at 0.0897.
Consider CCGTTCCG, for which the “PBM E-score” value came out at 0.441.
Next, CCTACGAC: 0.232; CTATCGTA: 0.406; ATCGTTGC: 0.347.
As to GTTTAGTA, the “PBM E-score” value was 0.271.
Next, CCACGAAG: 0.0223; TAGGACCA: -0.185.
Next, CTCAAGTA: -0.142; GTTTACTA: 0.182; CGTTAAGA: 0.222.
In the case of TATGGGAA, the “PBM E-score” value was -0.0838.
Next, ACCCACAA: 0.105; ACGAGGCG: 0.431; ATTTATAC: 0.401.
AGTCGTGA: the “PBM E-score” value is 0.0257.
Next, CGACAAAG: 0.192; CCAGCGAC: -0.231; CACAATTC: -0.0282.
Under CTGCAAAA stands -0.0893.
Regarding CCTCGCAG, the “PBM E-score” value was 0.0132.
On to GTGTCGGA, for which the “PBM E-score” value is 0.0575.
Under CGTACGCA stands 0.36; under ACCGTGCG, 0.161; under AATAAGGC, -0.225.
Next, GGTGGAAC: 0.236; GCGAACGC: 0.138; ACGCAGGA: 0.108.
In the case of AGAACGAG, the “PBM E-score” value was determined as 0.45.
Under ATCTTTTA stands 0.0457.
Next, CACGAAGG: 0.0498.
Under ACATGCCC stands -0.0896; under AAAGGGTC, -0.109.
With GTGAACAA, the “PBM E-score” value is 0.198.
As to GTCGGTTA, the “PBM E-score” value turned out to be 0.369.
Next, AACGATGT: 0.396.
For the sequence CCCCGTAA, the “PBM E-score” value amounted to 0.211.
Next, ACAGAGCG: 0.00751.
Next, CGCCCAGA: -0.104; ATCGTTAG: 0.201.
Next, CCGCATAA: 0.119; AGGTCGGC: -0.138; ACGGGGGA: 0.16.
For the sequence AGACGAAA, the “PBM E-score” value is 0.194.
Next, ATTGTACG: 0.431; GCGAGGCC: 0.251; AACACAAT: -0.00044.
Next, CAGCAATG: -0.198; AGAACCCC: -0.179; AGGCCCAT: -0.148.
Consider AATACCGT, for which the “PBM E-score” value stood at 0.197.
Regarding ACGTATAA, the “PBM E-score” value was 0.412.
Regarding CGCTAACA, the “PBM E-score” value was determined as 0.0557.
Under AGTTCTGC stands 0.17.
Under AGTACCGC stands 0.148.
Next, ATAGTATA: 0.211; AAGCGTGT: -0.18; CAAAGCCA: -0.0435.
Turning to CGGTAAAA, the “PBM E-score” value came out at 0.228.
Next, ACACGATA: 0.152; CCACGGAG: -0.163.
Turning to CTGTATAC, the “PBM E-score” value worked out at 0.207.
Next, GGCGTTAA: -0.0419; CACGACGG: 0.167; AACGAGGA: 0.449.
Next, ACCGTACC: 0.416; CCGAGCTC: 0.219.
Under CCCTCGTA stands 0.477.
For TCTTTACA, the “PBM E-score” value was determined as -0.132.
Next, GGTTTAGA: -0.179; ACATCGTA: 0.423; CAATACGG: 0.0307.
Under CGACGACC stands 0.154.
For the sequence ACGAAAGG, the “PBM E-score” value came out at 0.33.
For the sequence CCTCGCTA, the “PBM E-score” value is 0.215.
Next, GGGAACAA: 0.143; AAGCGGCT: -0.0695; TGGGACCA: -0.27.
Next, CCCGTATC: 0.327; ATGTACGC: 0.112; AACGATTA: 0.382.
Under CATCGTCC stands 0.0413; under CCGTAAGA, 0.164.
